Screening data as filed in PubChem BioAssay.
Most compounds without a hit are left out; they make up all but 9.3% or so of the library.
M1 antag – M1 muscarinic receptor (rat) antagonism. P08482. AID 628. 3.4% of 64,000 active. CHO-M1 cells, Fluo-4 calcium, ACh EC80 antagonist mode; active compounds read low. B-score at 10 µM;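 active = calcium fluorescence response, raw or row-and-column corrected B-score, differing from the plate sample mean either way at a set confidence level, mostly lower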
Target sequence (P08482 whole entry, looked up): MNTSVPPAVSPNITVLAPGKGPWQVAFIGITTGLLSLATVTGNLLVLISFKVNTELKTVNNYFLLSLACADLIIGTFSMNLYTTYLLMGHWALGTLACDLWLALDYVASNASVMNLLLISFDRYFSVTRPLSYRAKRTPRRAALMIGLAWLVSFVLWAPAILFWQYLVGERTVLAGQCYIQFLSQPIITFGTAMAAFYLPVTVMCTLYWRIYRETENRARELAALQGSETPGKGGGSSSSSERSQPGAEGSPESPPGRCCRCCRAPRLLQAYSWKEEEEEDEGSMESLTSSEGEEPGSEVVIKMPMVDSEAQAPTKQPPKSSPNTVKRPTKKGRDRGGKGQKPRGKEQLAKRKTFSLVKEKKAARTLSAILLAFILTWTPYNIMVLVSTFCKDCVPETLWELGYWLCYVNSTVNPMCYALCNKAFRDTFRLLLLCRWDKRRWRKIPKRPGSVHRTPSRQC
Fluor 339 460 – intrinsic fluorescence of library compounds, ex339/em460 – biochemical, MLSMR library, data from DPM-DC assay, artefact control, profiling panel | compound autofluorescence, ex339/em460 nm, NADH buffer; active compounds read high; 1 = no-compound wells, NADH background | fluorescence fold increase at 10 µM | 5.5% of 65,000 active | AID 709;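 active = at 10 µM, mean starting fluorescence two-fold or more over control wells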;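 note: signal is the first read of a kinetic run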
mHtt clearance – compounds clearing mutant huntingtin protein; HeLa Exon1htt(103Q)mCFP, aggregate imaging; zero = plate's median compound well; inhibition, % at 1.5 µM; 0.42% of 47,000 active; AID 853;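 active = inhibition of aggregate fluorescence above about 70%, also judged a hit by eye on the cell image, limit read from the data, passing the limit was not always enough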;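 note: cells exposed to compound for three days before fixation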
NADH enzymes – inhibitors of enzymes used to reach an NAD/NADH endpoint; coupled PK/LDH NADH assays, four targets; IC50, µM (highest dose often 10 µM), for the others: top-dose inhibition; 0.02% of 65,000 active;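 active = single-dose screening hits from any of four coupled enzyme assays that gave an IC50 when retested across doses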;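 note: the DPM-DC format reads NADH fluorescence rather than 340 nm absorbance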
M1 agonist – agonists of M1 muscarinic receptor; CHO-M1 cells, Fluo-4 calcium fluorescence, agonist mode; active compounds read high; B-score at 10 µM; 3% of 64,000 active;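 active = fluorescence rise, raw or as B-score row- and column-corrected plate score, outside the 99.7% band of its plate's samples, either direction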
Abs 340nm – compounds absorbing at 340 nm; AID 708; 65,000 tested, under 10 active; compound absorbance at 340 nm, fold over control; fold change at 10 µM;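 active = at 10 µM dose, initial 340 nm absorbance at least 2 fold that of control wells; inactive = change under 2 fold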;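 note: initial absorbance extrapolated from kinetic A340 decline of NADH oxidation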
M1 antag confirm – M1 muscarinic receptor (rat) antagonism, confirmed. shares compounds with M1 antag. CHO-M1 cells, Fluo-4 calcium, ACh EC80 antagonism; active compounds read low. calcium response (max-min fluorescence) at 10 µM. 43% of 1,700 active. AID 677;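 active = calcium response below the same-plate mean of wells given acetylcholine alone at its 80%-effect dose, minus 3 SD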;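 note: raw fluorescence intensity difference in arbitrary instrument units and not normalized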
mGluR4 antag – selectivity test for M1 antagonists: human mGluR4 receptor; shares compounds with M1 antag; CHO-mGluR4 calcium flux, Fluo-4 fluorescence, glutamate EC80; active compounds read low; fluorescence response (max-min) at 10 µM; 0.9% of 1,700 active;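 active = fluorescence response below the plate's average for near-maximal glutamate wells, less 3 SD of those wells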;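 note: raw unnormalized fluorescence span taken in the window right after glutamate addition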
Starred values were filed as active, the others as inactive.

Screening COc1ccc(CN2CCCCC2C(=O)Nc2ccc(OC)c(OCC(C)C)c2)cc1OC (configuration not stated) returned mHtt clearance -11.3.
For COc1cc(CNC2CCCC2)cc(OC)c1 the results were M1 antag -1.01, Fluor 339 460 1.06, mHtt clearance 0.8, NADH enzymes 14.0%, M1 agonist -0.682 and Abs 340nm 1.05.
`O=S(=O)(Cc1ccccc1)c1cnc2ccccc2n1` gave mHtt clearance 19.7.
`CS(=O)(=O)Nc1ccc(Cc2ccc(NS(C)(=O)=O)cc2)cc1` gave M1 antag -3.17*, Fluor 339 460 1.13, mHtt clearance -55.2, NADH enzymes 4.0%, M1 agonist -0.0647, Abs 340nm 1.03, M1 antag confirm 552 and mGluR4 antag 230.
For O=C(COc1ccccc1Cl)NC(=O)NC1CCCC1 the results were M1 antag -8.73*, Fluor 339 460 1.03, NADH enzymes 5.0%, M1 agonist -0.271, Abs 340nm 1, M1 antag confirm 233* and mGluR4 antag 267.
CC(C)COC(=O)c1ccc2c(c1O)C(=O)c1ccccc1C2=O was read as mHtt clearance -19.5.
For O=C(CN1CCC(n2nnc3cc(F)ccc32)CC1)NC1CCCCC1 the results were M1 antag -3.68*, Fluor 339 460 1.04, NADH enzymes 7.0%, M1 agonist -0.638, Abs 340nm 1.04, M1 antag confirm 604 and mGluR4 antag 243.
For CCn1c(C(=O)NCCCN2CCc3ccccc3C2)cc2sccc21 the results were M1 antag -3.63*, Fluor 339 460 1.14, NADH enzymes 3.0%, M1 agonist 0.172, Abs 340nm 1, M1 antag confirm 492* and mGluR4 antag 233.
Screening C=CCn1c(SCC(=O)OC)nc2sc3c(c2c1=O)CCN(C)C3 returned M1 antag -5.26*, Fluor 339 460 1.61, mHtt clearance 35.0, NADH enzymes 7.0%, M1 agonist 0.0305, Abs 340nm 1.14, M1 antag confirm 198* and mGluR4 antag 212.
`CC(C)COC(=O)c1cc(=O)[nH]c2ccccc12` gave M1 antag -0.0729, Fluor 339 460 1.56, NADH enzymes 0.0%, M1 agonist 0.501 and Abs 340nm 1.05.
`O=C(Nc1nc2ccccc2s1)C1CC(=O)N(c2ccc(F)cc2)C1` (configuration not stated) gave mHtt clearance -9.9.
`O=C(NCc1ccco1)C1CCC(CNS(=O)(=O)c2cccc3cccnc23)CC1` (configuration not stated) gave M1 antag -0.0227, Fluor 339 460 1.11, NADH enzymes 3.0%, M1 agonist -0.156 and Abs 340nm 1.02.
For Cc1nnc(C)c2c(C)n(Cc3ccc4c(c3)OCO4)c(C)c12 the results were M1 antag -4.54*, Fluor 339 460 1.64, NADH enzymes 5.0%, M1 agonist 0.253, Abs 340nm 1, M1 antag confirm 535* and mGluR4 antag 203.
For COc1ccc(C(C)=O)c2c1OCCO2 the results were M1 antag -2.23*, Fluor 339 460 1.14, NADH enzymes 4.0%, M1 agonist 0.132, Abs 340nm 1.03, M1 antag confirm 633 and mGluR4 antag 236.
Screening CC(C)N=C(NC#N)SCc1ccc(F)cc1 returned M1 antag 0.00203, Fluor 339 460 1.08, mHtt clearance -29.7, NADH enzymes 6.0%, M1 agonist -0.23 and Abs 340nm 1.02.
`CN(C(=O)c1cc2n(n1)C(C(F)(F)F)CC(c1ccco1)N2)c1ccccc1` (configuration not stated) gave M1 antag -2.92*, Fluor 339 460 1.1, NADH enzymes 5.0%, M1 agonist 1.14, Abs 340nm 1, M1 antag confirm 662 and mGluR4 antag 230.
Screening CCOC(=O)c1c(NC(=O)c2ccc(S(=O)(=O)N3CCOCC3)cc2)sc2c1CCN(C)C2 returned M1 antag -0.927, Fluor 339 460 1.24, NADH enzymes 9.0%, M1 agonist 0.358 and Abs 340nm 1.09.
Screening CCOC(=O)C1CCCN(C(=O)c2ccc(OC(C)=O)cc2)C1 (configuration not stated) returned M1 antag -0.347, Fluor 339 460 1.11, mHtt clearance -22.5, NADH enzymes 0.0%, M1 agonist 0.521 and Abs 340nm 1.03.
`O=C(CCS(=O)(=O)c1cccc2nonc12)N1CCN(c2ccc(F)cc2)CC1` gave M1 antag -6.86*, Fluor 339 460 1.16, NADH enzymes 1.0%, M1 agonist 0.0405, Abs 340nm 1.05, M1 antag confirm 622 and mGluR4 antag 303.
For CN(C)CCCOC(=O)Cc1ccc(Cl)cc1 the results were M1 antag -2.28*, Fluor 339 460 1.15, mHtt clearance -8.1, NADH enzymes 2.0%, M1 agonist 0.0461, Abs 340nm 1, M1 antag confirm 463 and mGluR4 antag 198.
Cn1nc(-c2ccc(Cl)cc2)c2cc(C(=O)N3CCC(N4CCCCC4)CC3)sc21 was read as M1 antag 0.735, Fluor 339 460 1.37, NADH enzymes 9.0%, M1 agonist -0.642 and Abs 340nm 1.
COCCn1c(=N)c(C(=O)NCCc2ccc(OC)cc2)cc2c(=O)n3cccc(C)c3nc21 was read as M1 antag -4.35*, Fluor 339 460 2.69*, mHtt clearance -60.0, NADH enzymes 10.0%, M1 agonist 1.2, Abs 340nm 1.05, M1 antag confirm 311* and mGluR4 antag 208.
`COc1ccc(OC)c2sc(N3CCCCC3)nc12` gave M1 antag -4.17*, Fluor 339 460 1.09, mHtt clearance 18.9, NADH enzymes 8.0%, M1 agonist -0.331, Abs 340nm 0.97, M1 antag confirm 386* and mGluR4 antag 252.
`COC(=O)c1[nH]c2ccccc2c1NC(=O)CCN1CCN(C2CCCCC2)CC1` gave M1 antag -3.65*, Fluor 339 460 1.42, mHtt clearance -7.0, NADH enzymes 4.0%, M1 agonist -0.826, Abs 340nm 1.07, M1 antag confirm 389* and mGluR4 antag 230.
